This note sets out measurements from PubChem BioAssay AID1224864 (Chung Lab, Department of Pediatrics, Emory University, 2016).

Screen size: about 2,000 compounds; about 20 (1%) were called active. How the calls were made is not given here. The full list was thinned out, with actives kept by preference.

Sequence of Cystic fibrosis transmembrane conductance regulator (Homo sapiens) (P13569 whole entry, looked up, stated change not applied): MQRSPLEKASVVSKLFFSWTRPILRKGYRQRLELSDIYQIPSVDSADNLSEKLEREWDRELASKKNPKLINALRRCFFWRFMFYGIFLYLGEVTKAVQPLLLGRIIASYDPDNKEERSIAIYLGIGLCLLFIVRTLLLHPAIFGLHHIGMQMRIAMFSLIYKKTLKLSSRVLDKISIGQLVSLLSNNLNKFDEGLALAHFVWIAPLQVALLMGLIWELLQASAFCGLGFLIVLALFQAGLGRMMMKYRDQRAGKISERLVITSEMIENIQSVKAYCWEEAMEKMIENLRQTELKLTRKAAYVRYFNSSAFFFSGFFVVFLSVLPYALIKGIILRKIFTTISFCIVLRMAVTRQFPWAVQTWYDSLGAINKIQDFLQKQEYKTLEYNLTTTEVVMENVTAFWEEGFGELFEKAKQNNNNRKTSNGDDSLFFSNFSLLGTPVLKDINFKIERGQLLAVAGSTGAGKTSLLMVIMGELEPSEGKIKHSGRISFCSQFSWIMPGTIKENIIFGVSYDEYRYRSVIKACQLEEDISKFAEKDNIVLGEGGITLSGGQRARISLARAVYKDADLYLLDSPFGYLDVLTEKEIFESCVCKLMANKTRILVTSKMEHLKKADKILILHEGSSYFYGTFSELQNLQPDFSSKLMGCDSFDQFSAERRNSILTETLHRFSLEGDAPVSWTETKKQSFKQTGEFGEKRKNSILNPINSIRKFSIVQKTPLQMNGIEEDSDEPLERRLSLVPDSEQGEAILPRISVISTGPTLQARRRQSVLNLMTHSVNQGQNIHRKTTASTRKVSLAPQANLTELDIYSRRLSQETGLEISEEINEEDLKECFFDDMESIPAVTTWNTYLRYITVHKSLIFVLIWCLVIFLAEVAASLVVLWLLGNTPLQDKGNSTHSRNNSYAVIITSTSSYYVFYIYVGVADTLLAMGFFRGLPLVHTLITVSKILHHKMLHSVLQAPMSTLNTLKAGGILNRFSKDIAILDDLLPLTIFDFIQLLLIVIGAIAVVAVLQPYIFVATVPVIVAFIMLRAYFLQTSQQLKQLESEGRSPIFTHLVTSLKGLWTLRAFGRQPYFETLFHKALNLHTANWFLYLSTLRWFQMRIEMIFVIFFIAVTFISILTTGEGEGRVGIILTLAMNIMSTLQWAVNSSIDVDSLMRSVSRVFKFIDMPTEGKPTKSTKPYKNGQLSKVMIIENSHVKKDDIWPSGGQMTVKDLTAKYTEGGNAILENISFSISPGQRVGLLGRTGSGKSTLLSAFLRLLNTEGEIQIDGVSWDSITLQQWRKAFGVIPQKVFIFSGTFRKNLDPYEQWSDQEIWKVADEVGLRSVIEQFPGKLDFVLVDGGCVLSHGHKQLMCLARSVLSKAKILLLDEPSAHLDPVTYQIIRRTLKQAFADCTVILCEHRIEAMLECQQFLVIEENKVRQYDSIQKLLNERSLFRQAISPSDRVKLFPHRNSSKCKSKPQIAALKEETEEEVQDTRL

The assay addresses Cystic fibrosis transmembrane conductance regulator (Homo sapiens) (UniProt P13569). Briefly: F508del-CFTR plasma membrane relocalization enhancers – imaging, HeLa, high-content microscopy, immunofluorescence, primary screen (AID 1224864).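 Further: HeLa cells stably expressing F508del-CFTR stained with 3G11 antibody against NBD1.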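 On plasma membrane CFTR intensity: mean immunofluorescence in a thin cell-margin band taken as plasma membrane.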 The settings on record: PM immunofluorescence imaging, 24 h, at 10 µM, stronger effect = higher value; total CFTR intensity: measured here: total cellular F508del-CFTR signal unless noted.
Take `CC(C)[C@@]1(NC(=O)[C@@H]2C[C@@H]3c4cccc5[nH]cc(c45)C[C@H]3N(C)C2)O[C@@]2(O)[C@@H]3CCCN3C(=O)[C@H](Cc3ccccc3)N2C1=O`: the plasma membrane CFTR intensity is 50% (inactive) and the total CFTR intensity came to 49%.
`CC(C)[C@H]1C(=O)N2CCC[C@H]2[C@]2(O)O[C@](NC(=O)[C@@H]3C=C4c5cccc6[nH]cc(c56)C[C@H]4N(C)C3)(C(C)C)C(=O)N12`: the plasma membrane CFTR intensity was 106% [relative to vehicle wells set at 100] (active) and the total CFTR intensity is 139% [measured here: total cellular F508del-CFTR signal, relative to vehicle wells set at 100].
`CN1CCN(CCCN2c3ccccc3Sc3ccc(Cl)cc32)CC1`: the plasma membrane CFTR intensity was 57% (inactive) and the total CFTR intensity came to 48%.
In the same order, the values of `CC[C@@H](CO)NC(=O)[C@@H]1C=C2c3cccc4c3c(cn4C)C[C@H]2N(C)C1` are 78% (inactive) and 76%.
For `Clc1ccc(C2NCCc3nc[nH]c32)cc1` (stereo not given), the plasma membrane CFTR intensity is 79% [relative to vehicle wells set at 100] (inactive) and the total CFTR intensity was 78% [measured here: total cellular F508del-CFTR signal, relative to vehicle wells set at 100].
Take `CC(C)C(=O)Nc1ccc(S(=O)(=O)N2CC3CC(C2)c2cccc(=O)n2C3)cc1` (stereo not given): the plasma membrane CFTR intensity was 92% (inactive) and the total CFTR intensity worked out at 96%.
On to `CC(C)C[C@H]1C(=O)N2CCCC2[C@]2(O)O[C@](NC(=O)[C@@H]3C=C4c5cccc6[nH]cc(c56)CC4N(C)C3)(C(C)C)C(=O)N12` (stereo not given in full), for which the plasma membrane CFTR intensity is 123% [relative to vehicle wells set at 100] (active) and the total CFTR intensity was 142% [measured here: total cellular F508del-CFTR signal, relative to vehicle wells set at 100].
`COP(=O)(OC)C(O)C(Cl)(Cl)Cl` (stereo not given): the plasma membrane CFTR intensity was 96% (inactive) and the total CFTR intensity worked out at 100%.
The corresponding values for `C[C@@]1(CO)[C@H](O)CC[C@@]2(C)[C@H]1CC[C@H]1C[C@@H]3C[C@@]12CC[C@]3(O)CO` are 75% (inactive) and 83%.
With `CC12CC[C@H]3[C@@H](CCC4(O)C[C@H](O)CCC34/C=N/NC(=O)Cc3ccccc3)C1(O)CCC2C1=CC(=O)OC1` (stereo not given in full), the plasma membrane CFTR intensity is 87% [relative to vehicle wells set at 100] (inactive) and the total CFTR intensity is 88% [measured here: total cellular F508del-CFTR signal, relative to vehicle wells set at 100].
